Reference: PubChem BioAssay (NCATS)
Inconclusive results are not listed. Active and inactive are the calls of the source. Unless noted, calls follow the shape of the dose curve; as a rule, active = well fitted curve in the direction sought with a large enough effect; inconclusive = small, poorly fitted or top-dose-only effect, or another doubt; inactive = no such curve, though single readings can be large; an effect the other way counts as inactive or inconclusive.

Key:
[1] = Cell Viability - LYMP2-019 (AID 973);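 also: 0% = DMSO alone and full effect = 92 µM tetraoctylammonium bromide; nearly all actives have a fitted effect of over 55% in size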
Method in brief: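 Cells plated at 2500/well and allowed 5 hr at 37 C before compound addition. After 24 hr incubation, CellTiter-Glo reagent was added, plates sat 30 min at room temperature, and luminescence was recorded.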

[2] = Cell Viability - LYMP2-021 (AID 974);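 also: compound exposure lasts 24 hours at 37 °C; % is scaled to controls: 0 for no effect and ±100 for the full control effect; nearly all actives have a fitted effect of over 55% in size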
Method in brief: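 Concentration-response cytotoxicity in a human lymphoblastoid line: 24 hr treatment at 37 C in complete culture medium, tetraoctylammonium bromide as positive control, luminescent ATP quantitation as viability measure.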

[3] = Cell Viability - LYMP2-023 (AID 975);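 also: cellular ATP measured by luciferase luminescence as viability proxy; series mostly up to about 92 µM; plate controls were DMSO only for no effect and 92 µM tetraoctylammonium bromide control for full effect; nearly all actives have a fitted effect of over 55% in size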
Method in brief: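 Concentration-dependent drop in intracellular ATP measures acute cytotoxicity in a human lymphoblastoid line treated for 24 hours in complete culture medium. AC50 values are taken from Hill-equation fits of qHTS data.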

[4] = Cell Viability - LYMP2-002 (AID 977);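 also: series mostly up to about 92 µM; compound exposure lasted 24 h at 37 °C; plate controls were DMSO only for no effect and 92 µM tetraoctylammonium bromide for full effect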
Method in brief: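 Human lymphoblastoid LYMP2-002 cells, 2500 per well, exposed to compounds for 24 h at 37 C in complete medium; viability read as intracellular ATP by CellTiter-Glo luminescence, AC50 from Hill fits.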

[5] = Cell Viability - LYMP2-006 (AID 978); also: series mostly up to about 92 µM; % is scaled to controls: 0 for no effect and ±100 for the full control effect; nearly all actives have a fitted effect of over 60% in size
Method in brief: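 qHTS, 1536-well; 2500 cells/well, 5 hr 37 C; cpd 24 hr 37 C; CellTiter-Glo 30 min RT; luminescence. Tetraoctylammonium bromide pos. ctrl. AC50 via Hill eqn.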

[6] = Cell Viability - LYMP2-007 (AID 979);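 also: cells exposed to compound for 24 h before reading; 0% = DMSO only and the negative end = 92 µM tetraoctylammonium bromide; nearly all actives have a fitted effect of over 60% in size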
Method in brief: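 Acute toxicity is scored as a concentration-dependent fall in intracellular ATP in human lymphoblastoid cells treated 24 hr at 37 C, measured by luciferase luminescence; Hill-equation modelling yields AC50.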

[7] = Cell Viability - LYMP2-008 (AID 980); also: % is scaled to controls: 0 for no effect and ±100 for the full control effect; nearly all actives have a fitted effect of over 60% in size
Method in brief: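 Acute cytotoxicity is scored as concentration-dependent loss of cellular ATP in a human lymphoblastoid line after 24 hr treatment at 37 C. ATP is quantified by luciferase luminescence.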

[8] = Cell Viability - LYMP2-010 (AID 981); also: % is scaled to controls: 0 for no effect and ±100 for the full control effect; nearly all actives have a fitted effect of over 55% in size
Method in brief: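 Acute toxicity is scored as a concentration-dependent loss of cellular ATP in human lymphoblastoid cells after 24 hr compound exposure in complete medium. Tetraoctylammonium bromide is the positive control.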

[9] = Cell Viability - LYMP2-012 (AID 982)
[10] = Cell Viability - LYMP2-014 (AID 983);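 also: series mostly up to about 92 µM; plate controls were DMSO only for no effect and 92 µM tetraoctylammonium bromide for full effect; nearly all actives have a fitted effect of over 50% in size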
Method in brief: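 Decrease in intracellular ATP after 24 hr treatment at 37 C, measured by luciferase luminescence, indicated cytotoxicity. Concentration-response data were fitted with the standard Hill equation to give AC50.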

[11] = Cell Viability - LYMP2-016 (AID 984)
Method in brief: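 qHTS, 1536-well: 2500 LYMP2-016 cells/well, 5 hr 37 C, compound added, 24 hr 37 C, CellTiter-Glo 30 min RT, luminescence. Tetraoctylammonium bromide positive control. AC50 via Hill fit.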

[12] = Cell Viability - LYMP2-020 (AID 986)
Method in brief: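 Acute cytotoxicity in a human lymphoblastoid line is scored as a concentration-dependent fall in cellular ATP after 24 hr at 37 C in complete medium. The positive control is tetraoctylammonium bromide, and potency is given as Hill-fit AC50.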

[13] = Cell Viability - LYMP2-022 (AID 987)
Method in brief: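 Acute toxicity in a human lymphoblastoid line is scored as decreased intracellular ATP after 24 hr compound treatment at 37 C. ATP is measured by CellTiter-Glo luminescence; curves are fitted with the Hill equation to give AC50.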

[14] = Cell Viability - LYMP2-024 (AID 988);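 also: plate controls were DMSO only for no effect and 92 µM tetraoctylammonium bromide for full effect; nearly all actives have a fitted effect of over 60% in size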
Method in brief: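 Acute toxicity is measured as concentration-dependent loss of intracellular ATP in a human lymphoblastoid line treated 24 hours at 37 C. Luciferase luminescence quantifies ATP; AC50 values come from standard Hill-equation modelling.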

[15] = Cell Viability - LYMP2-026 (AID 989); also: % is scaled to controls: 0 for no effect and ±100 for the full control effect; nearly all actives have a fitted effect of over 50% in size
Method in brief: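 Concentration-dependent loss of intracellular ATP in human lymphoblastoid cells after 24 hr at 37 C, quantified by luciferase luminescence. AC50 derived from standard Hill equation.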

[16] = Cell Viability - LYMP1-002 - Assay at 24 hr (AID 993); also: % is scaled to controls: 0 for no effect and ±100 for the full control effect
Method in brief: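 qHTS, LYMP1-002 lymphoblastoid, 24 h cpd, 37 C, CellTiter-Glo ATP luminescence; AC50 via Hill eq.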

[17] = Cell Viability - LYMP1-002 - Assay at 40 hr (AID 994)
Method in brief: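 Viability in the human lymphoblastoid line was measured as intracellular ATP via CellTiter-Glo after 40 hr compound exposure. Tetraoctylammonium bromide served as positive control.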

[18] = molecular target: Glucocorticoid receptor (Homo sapiens) (UniProt P04150); assay: qHTS assay for small molecule agonists of glucocorticoid receptor signaling (AID 588532; active = well fitted curve in the direction sought with a large enough effect in the signal ratio, with a control signal flat; the % refers to the signal ratio;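 also: 100% = dexamethasone at 0.1 µM and 0% = DMSO only wells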); settings: HeLa MMTV-bla, beta-lactamase ratio, agonist, 18 h; stronger effect = higher value; percent of dexamethasone control, DMSO zero
Glucocorticoid receptor (Homo sapiens), sequence (P04150 whole entry, looked up): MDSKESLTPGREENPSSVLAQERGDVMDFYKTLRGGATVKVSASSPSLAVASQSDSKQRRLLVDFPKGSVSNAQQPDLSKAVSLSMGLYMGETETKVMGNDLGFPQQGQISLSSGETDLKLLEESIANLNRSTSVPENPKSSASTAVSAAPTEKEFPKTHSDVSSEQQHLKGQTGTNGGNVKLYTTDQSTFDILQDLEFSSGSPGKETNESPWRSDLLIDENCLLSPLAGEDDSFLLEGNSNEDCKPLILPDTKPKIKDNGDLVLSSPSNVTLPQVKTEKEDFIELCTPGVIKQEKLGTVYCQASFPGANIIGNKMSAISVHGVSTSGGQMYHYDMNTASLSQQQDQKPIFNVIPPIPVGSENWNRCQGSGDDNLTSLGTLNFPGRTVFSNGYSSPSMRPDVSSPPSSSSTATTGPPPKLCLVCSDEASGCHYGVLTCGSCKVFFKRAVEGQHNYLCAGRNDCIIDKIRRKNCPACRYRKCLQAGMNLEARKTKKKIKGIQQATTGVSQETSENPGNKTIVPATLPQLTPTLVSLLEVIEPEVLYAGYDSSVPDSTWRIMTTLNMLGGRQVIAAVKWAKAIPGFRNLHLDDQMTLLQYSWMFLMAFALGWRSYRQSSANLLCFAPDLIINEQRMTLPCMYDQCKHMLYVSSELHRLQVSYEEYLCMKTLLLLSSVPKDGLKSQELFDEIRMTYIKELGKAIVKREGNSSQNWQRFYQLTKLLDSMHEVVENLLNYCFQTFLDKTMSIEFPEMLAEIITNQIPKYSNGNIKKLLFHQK
Method in brief: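 Cells were plated and rested 3-5 h at 37 C, compounds were added in titration and incubated 18 h, then CCF4 substrate was loaded for 2 h at RT before reading blue/green fluorescence. EC50 came from Hill-equation fitting.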

[19] = molecular target: Glucocorticoid receptor (Homo sapiens) (UniProt P04150); assay: qHTS assay for small molecule antagonists of glucocorticoid receptor signaling (AID 588533; active = well fitted inhibition curve with a large enough effect in the signal ratio, with a control signal flat, not every such curve was filed as active; the % refers to the signal ratio; also: % is scaled to controls: 0 for no effect and ±100 for the full control effect)
Method in brief: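 Antagonist-mode qHTS: compound titrations added to GRE-bla HeLa cells, then dexamethasone 2 nM final; 18 h, 37 C. CCF4 FRET fluorescence normalized to dexamethasone and DMSO; IC50 from Hill fit.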

[20] = qHTS assay for small molecule antagonists of peroxisome proliferator-activated receptor delta signaling (AID 588535; active = well fitted inhibition curve with a large enough effect in the signal ratio, with a control signal flat, not every such curve was filed as active; the % refers to the signal ratio;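 as to max response: cells co-treated with a PPAR-delta agonist as stimulator during compound exposure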); settings: HEK293T PPARd-UAS-bla, beta-lactamase FRET ratio, 18 h; 460 nm channel
Method in brief: (§1)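 Cells were seeded at 4000 per well in assay medium containing 2% charcoal/dextran FBS and held 5 hrs at 37 C. Compounds were then added for 18 hrs. CCF4 substrate was applied for 2 hrs at room temperature before fluorescence reading.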

[21] = molecular target: Peroxisome proliferator-activated receptor delta (Homo sapiens) (UniProt Q03181); assay: as above
Peroxisome proliferator-activated receptor delta (Homo sapiens), sequence (Q03181 whole entry, looked up): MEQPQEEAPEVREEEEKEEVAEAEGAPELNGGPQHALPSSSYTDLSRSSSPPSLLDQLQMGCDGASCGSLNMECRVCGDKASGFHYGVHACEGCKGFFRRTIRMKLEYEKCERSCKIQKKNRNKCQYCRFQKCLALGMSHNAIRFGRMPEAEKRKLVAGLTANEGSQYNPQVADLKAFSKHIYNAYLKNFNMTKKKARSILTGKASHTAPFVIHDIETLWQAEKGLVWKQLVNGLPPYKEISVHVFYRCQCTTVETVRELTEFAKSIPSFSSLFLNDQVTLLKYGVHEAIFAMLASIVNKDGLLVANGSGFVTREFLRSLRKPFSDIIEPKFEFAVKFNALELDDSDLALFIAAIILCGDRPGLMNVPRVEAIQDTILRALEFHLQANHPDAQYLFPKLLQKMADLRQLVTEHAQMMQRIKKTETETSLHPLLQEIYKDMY
Method in brief: as §1

[22] = molecular target: Peroxisome proliferator-activated receptor gamma (Homo sapiens) (UniProt P37231); assay: qHTS assay for small molecule agonists of peroxisome proliferator-activated receptor gamma signaling (AID 588536; active = well fitted curve in the direction sought with a large enough effect in the signal ratio, with a control signal flat, not every such curve was filed as active; the % refers to the signal ratio;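 also: 0% = DMSO basal wells and 100% = rosiglitazone at 2 µM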)
Peroxisome proliferator-activated receptor gamma (Homo sapiens), sequence (P37231 whole entry, looked up): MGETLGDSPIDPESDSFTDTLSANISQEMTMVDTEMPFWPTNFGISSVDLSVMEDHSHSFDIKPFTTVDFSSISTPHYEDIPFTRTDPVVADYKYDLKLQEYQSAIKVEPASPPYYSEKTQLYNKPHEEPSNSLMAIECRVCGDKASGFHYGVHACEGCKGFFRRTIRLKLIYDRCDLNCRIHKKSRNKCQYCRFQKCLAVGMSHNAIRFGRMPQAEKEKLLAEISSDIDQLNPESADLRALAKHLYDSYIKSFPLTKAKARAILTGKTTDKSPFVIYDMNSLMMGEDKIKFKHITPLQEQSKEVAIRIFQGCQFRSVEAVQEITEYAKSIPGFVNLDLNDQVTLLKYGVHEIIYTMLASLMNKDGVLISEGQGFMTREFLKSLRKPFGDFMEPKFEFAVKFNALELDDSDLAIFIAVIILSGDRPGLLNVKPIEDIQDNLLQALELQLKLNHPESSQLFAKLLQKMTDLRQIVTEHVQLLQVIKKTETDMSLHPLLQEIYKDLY
Method in brief: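 PPAR-gamma-UAS-bla HEK293 cells in medium with 1% charcoal/dextran-treated FBS were exposed to compounds for 16 h at 37 C. Beta-lactamase activity was read with CCF4 substrate (405 nm excitation, 460/530 nm emission).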

[23] = molecular target: Vitamin D3 receptor (Homo sapiens) (UniProt P11473); assay: qHTS assay for small molecule antagonists of vitamin D receptor signaling (AID 588541; calls by dose curve;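 also: receptor activated by calcitriol during compound treatment; series mostly up to about 77 µM; % is scaled to controls: 0 for no effect and ±100 for the full control effect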)
Vitamin D3 receptor (Homo sapiens), sequence (P11473 whole entry, looked up): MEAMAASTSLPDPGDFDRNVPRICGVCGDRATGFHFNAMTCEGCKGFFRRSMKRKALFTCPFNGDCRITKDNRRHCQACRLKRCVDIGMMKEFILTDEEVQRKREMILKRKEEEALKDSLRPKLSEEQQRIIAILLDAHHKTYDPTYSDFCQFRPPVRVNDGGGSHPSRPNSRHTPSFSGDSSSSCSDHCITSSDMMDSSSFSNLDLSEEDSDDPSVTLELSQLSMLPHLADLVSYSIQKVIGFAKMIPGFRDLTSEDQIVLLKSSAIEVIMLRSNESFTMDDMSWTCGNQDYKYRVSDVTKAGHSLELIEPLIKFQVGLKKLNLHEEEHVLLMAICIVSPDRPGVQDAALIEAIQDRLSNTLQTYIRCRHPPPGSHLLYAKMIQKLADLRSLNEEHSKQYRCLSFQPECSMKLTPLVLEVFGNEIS
Method in brief: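 VDR-UAS-bla HEK293T cells in 2% charcoal-stripped FBS were stimulated with 1-alpha,25-dihydroxyvitamin D3 (3 nM final) plus compound for 16 h at 37 C. The beta-lactamase CCF4 readout was normalized to 50 nM agonist and DMSO, and Hill fits gave IC50.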

[24] = molecular target: Vitamin D3 receptor (Homo sapiens) (UniProt P11473); assay: qHTS assay for small molecule agonists of vitamin D receptor signaling (AID 588543; calls by dose curve;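 also: 0% = DMSO basal and 100% = reference agonist control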)
Method in brief: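 β-lactamase reporter, VDR-UAS-bla HEK293T, agonist mode. Cells plated 5 h at 37 °C, compound titration 16 h at 37 °C, CCF4 dye 2 h RT, ratio 460/530 nm. Hill fit → EC50, efficacy vs 50 nM 1α,25-(OH)2D3.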

[25] = qHTS assay for small molecule agonists of retinoid X receptor alpha signaling (AID 588544; calls by dose curve;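 as to activation: 0% = DMSO basal wells and 100% = reference agonist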); settings: HEK293T RXRa-UAS-bla, beta-lactamase reporter, 18 h; 530 nm emission
[26] = molecular target: Retinoic acid receptor RXR-alpha (Homo sapiens) (UniProt P19793); assay: as above
Retinoic acid receptor RXR-alpha (Homo sapiens), sequence (P19793 whole entry, looked up): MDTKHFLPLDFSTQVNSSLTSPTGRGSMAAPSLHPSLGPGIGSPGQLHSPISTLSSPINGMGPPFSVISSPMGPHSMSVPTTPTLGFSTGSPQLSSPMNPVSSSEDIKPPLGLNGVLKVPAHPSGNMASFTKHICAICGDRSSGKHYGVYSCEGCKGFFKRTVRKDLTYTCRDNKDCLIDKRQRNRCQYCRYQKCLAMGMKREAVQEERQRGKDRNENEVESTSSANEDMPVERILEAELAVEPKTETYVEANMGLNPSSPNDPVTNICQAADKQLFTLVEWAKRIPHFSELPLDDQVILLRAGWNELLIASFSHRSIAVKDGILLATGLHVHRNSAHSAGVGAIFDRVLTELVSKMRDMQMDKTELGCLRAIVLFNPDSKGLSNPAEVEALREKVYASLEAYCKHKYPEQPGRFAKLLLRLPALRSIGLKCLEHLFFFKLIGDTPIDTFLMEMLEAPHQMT

[27] = molecular target: Thyroid hormone receptor beta (Homo sapiens) (UniProt P10828); assay: qHTS assay for small molecule agonists of thyroid hormone receptor beta signaling (AID 588545; calls by dose curve;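 also: 0% = DMSO only and 100% = 10 nM T3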)
Thyroid hormone receptor beta (Homo sapiens), sequence (P10828 whole entry, looked up): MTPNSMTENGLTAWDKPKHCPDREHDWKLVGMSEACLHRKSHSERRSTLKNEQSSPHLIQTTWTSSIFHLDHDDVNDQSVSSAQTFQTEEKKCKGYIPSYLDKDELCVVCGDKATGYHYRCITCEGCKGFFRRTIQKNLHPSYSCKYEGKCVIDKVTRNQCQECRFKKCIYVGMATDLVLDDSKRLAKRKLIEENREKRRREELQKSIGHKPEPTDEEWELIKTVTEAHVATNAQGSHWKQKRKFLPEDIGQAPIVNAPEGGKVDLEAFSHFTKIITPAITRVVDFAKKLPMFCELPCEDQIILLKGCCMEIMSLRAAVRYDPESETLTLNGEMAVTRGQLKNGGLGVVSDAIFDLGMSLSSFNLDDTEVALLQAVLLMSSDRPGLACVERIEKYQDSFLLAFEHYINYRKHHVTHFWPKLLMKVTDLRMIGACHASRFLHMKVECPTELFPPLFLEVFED
Method in brief: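 Efficacy and EC50 values derive from Hill fits of qHTS titration data, normalized to 10 nM T3 and DMSO-only wells. HEK 293 reporter cells were stimulated for 18 hrs at 37 C, with beta-lactamase activity measured by CCF4 fluorescence.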

[28] = molecular target: Thyroid hormone receptor beta (Homo sapiens) (UniProt P10828); assay: qHTS assay for small molecule antagonists of thyroid hormone receptor beta signaling (AID 588547; active = well fitted inhibition curve with a large enough effect in the signal ratio, with a control signal flat, not every such curve was filed as active; the % refers to the signal ratio;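 also: cells stimulated with 0.4 nM T3 agonist during compound exposure; series mostly up to about 77 µM; % is scaled to controls: 0 for no effect and ±100 for the full control effect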); settings: TR-UAS-bla HEK293, beta-lactamase ratio, antagonist mode, 18 h
Method in brief: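 TR-UAS-bla GripTite HEK293 cells in 2% charcoal/dextran FBS medium; compounds 0.59 nM to 92 uM with T3 at 0.4nM final, 18 h at 37 C. Beta-lactamase read by CCF4 fluorescence (460/530 nm); Hill fits gave IC50 and efficacy.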

[29] = molecular target: Voltage-gated inwardly rectifying potassium channel KCNH2 (Homo sapiens) (UniProt Q12809); assay: qHTS Assay for Small Molecule Inhibitors of the Human hERG Channel Activity (AID 588834);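 also: top concentration of the series differs between compounds; % is scaled to controls: 0 for no effect and ±100 for the full control effect; lower thallium flux fluorescence means stronger hERG block; nearly all actives have a fitted effect of over 50% in size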
Method in brief: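 Concentration-response qHTS measuring drop in thallium-sensitive dye signal. U2OS cells carrying BacMam hERG; compound exposure ~10 min, then stimulation buffer and 2 min read at 1 sec intervals.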

[30] = qHTS assay for small molecule activators of the p53 signaling pathway (AID 651743; active = well fitted activation curve with a large enough effect in the signal ratio, not every such curve was filed as active; the % refers to the signal ratio; also: series mostly up to about 92 µM; % of control where 0% means no effect); settings: HCT-116 p53RE-bla, beta-lactamase FRET ratio, 16 h; activation: stronger effect = higher value
Method in brief: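 HCT-116 p53RE-bla, 4,000 cells/well; 5 h settle; cpd/DMSO 16 h, 37 C; LiveBLAzer B/G 2 h RT; fluorescence intensity.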

[31] = qHTS assay for small molecule activators of the nuclear factor-kappa B (NF-kB) signaling pathway (AID 651749; active = well fitted activation curve with a large enough effect in the signal ratio; the % refers to the signal ratio; also: series mostly up to about 77 µM; % of control where 0% means no effect); settings: NF-kB-bla ME-180 cells, beta-lactamase FRET ratio, 16 h; stronger effect = higher value
Method in brief: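 Incubation lasted 16 hr at 37C in 5% CO2 after 23 nL compound addition to ME-180 NF-kB-bla cells. Activation appears as beta-lactamase-mediated FRET loss.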

[32] = molecular target: Tumor necrosis factor (Homo sapiens) (UniProt P01375); assay: qHTS assay to identify small molecules that stimulate Tumor Necrosis Factor-alpha (TNF-alpha) secretion (AID 651757; active = well fitted curve in the direction sought with a large enough effect in the signal ratio; the % refers to the signal ratio; also: 0% is about no effect)
Tumor necrosis factor (Homo sapiens), sequence (P01375 whole entry, looked up): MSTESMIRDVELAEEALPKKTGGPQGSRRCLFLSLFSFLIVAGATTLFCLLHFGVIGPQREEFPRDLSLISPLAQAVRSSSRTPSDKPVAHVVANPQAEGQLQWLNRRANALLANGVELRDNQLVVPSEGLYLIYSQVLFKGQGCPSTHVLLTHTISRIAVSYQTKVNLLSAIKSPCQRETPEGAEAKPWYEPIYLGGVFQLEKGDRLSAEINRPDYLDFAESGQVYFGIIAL
Method in brief: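 Secreted TNF-alpha from compound-treated THP-1 cells (17 hrs, 37 C) was quantified with a homogeneous time-resolved fluorescence antibody assay.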

[33] = molecular target: Peroxisome proliferator-activated receptor alpha (Homo sapiens) (UniProt Q07869); assay: qHTS assay for small molecule agonists of the peroxisome proliferator-activated receptor alpha (PPARalpha) signaling pathway (AID 651778); settings: PathHunter PPARalpha complementation, chemiluminescence, 6 h; max response: stronger effect = higher value; also: % of control where 0% means no effect
Peroxisome proliferator-activated receptor alpha (Homo sapiens), sequence (Q07869 whole entry, looked up, the tested form may be a part): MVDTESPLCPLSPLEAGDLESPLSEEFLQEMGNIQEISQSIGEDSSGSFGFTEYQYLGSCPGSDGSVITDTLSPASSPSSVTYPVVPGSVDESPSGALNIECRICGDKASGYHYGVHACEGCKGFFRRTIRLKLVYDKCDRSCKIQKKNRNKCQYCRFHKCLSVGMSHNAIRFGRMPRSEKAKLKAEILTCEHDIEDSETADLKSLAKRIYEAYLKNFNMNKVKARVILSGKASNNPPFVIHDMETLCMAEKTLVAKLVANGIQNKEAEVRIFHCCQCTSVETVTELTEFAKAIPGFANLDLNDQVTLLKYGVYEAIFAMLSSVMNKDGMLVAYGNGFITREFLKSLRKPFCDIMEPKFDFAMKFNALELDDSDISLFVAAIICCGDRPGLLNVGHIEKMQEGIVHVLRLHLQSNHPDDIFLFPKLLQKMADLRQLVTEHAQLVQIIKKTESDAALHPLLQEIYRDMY
Method in brief: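 Enzyme-fragment complementation assay in which ligand-bound PPARalpha translocates and forms an active enzyme that generates chemiluminescence. Cells were plated overnight, exposed to compound for 6 hr at 37 C, and then given detection reagent for 60 min at room temperature.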

[34] = molecular target: Nuclear receptor ROR-gamma (Homo sapiens) (UniProt P51449); assay: qHTS assay for small molecule antagonists of the retinoid-related orphan receptor gamma (ROR-gamma) signaling pathway (AID 651802)
Nuclear receptor ROR-gamma (Homo sapiens), sequence (P51449 whole entry, looked up): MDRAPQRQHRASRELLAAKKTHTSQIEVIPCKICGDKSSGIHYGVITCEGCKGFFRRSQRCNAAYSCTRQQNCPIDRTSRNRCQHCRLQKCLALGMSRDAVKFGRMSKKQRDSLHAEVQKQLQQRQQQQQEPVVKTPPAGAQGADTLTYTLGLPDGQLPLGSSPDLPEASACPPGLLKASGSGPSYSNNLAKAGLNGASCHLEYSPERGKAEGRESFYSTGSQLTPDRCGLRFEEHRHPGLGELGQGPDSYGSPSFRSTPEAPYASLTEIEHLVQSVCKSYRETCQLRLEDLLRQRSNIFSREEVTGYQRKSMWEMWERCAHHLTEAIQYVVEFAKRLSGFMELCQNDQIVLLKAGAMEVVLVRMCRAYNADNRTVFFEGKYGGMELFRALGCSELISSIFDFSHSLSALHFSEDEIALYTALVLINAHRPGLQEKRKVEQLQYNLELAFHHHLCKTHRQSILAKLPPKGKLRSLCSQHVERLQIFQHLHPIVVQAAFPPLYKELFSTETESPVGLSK
Method in brief: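 Antagonism is scored as a fall in luminescence from a RORE-luciferase reporter in CHO cells expressing ROR under a TET-inducible promoter, measured 16hr after doxycycline induction in the presence of compound.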

[35] = qHTS assay for small molecule agonists of the antioxidant response element (ARE) signaling pathway measured by Nrf2-dependant transcriptional activity (AID 720636; active = well fitted curve in the direction sought with a large enough effect in the repeat runs; an effect the other way counts as inactive or inconclusive;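 also: HepG2 cells with an ARE-driven luciferase reporter; % of control where 0% means no effect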)
Method in brief: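 HepG2 ARE-luc reporter line, 1% dialyzed FBS; 6 hr attachment at 37 C, compound pinned in, 16 hr at 37 C/5% CO2; ONE-Glo, 30 min RT, luminescence read.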

[36] = qHTS assay for small molecule antagonists of the retinoid-related orphan receptor gamma (ROR-gamma) signaling pathway - cell viability counter screen (AID 720652; active = well fitted curve in the direction sought with a large enough effect in the repeat runs; an effect the other way counts as inactive or inconclusive)
Method in brief: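 Cytotoxicity is quantified via intracellular ATP (CellTiter-Glo luminescence) in doxycycline-induced CHO ROR response element-luciferase reporter cells treated with compound for 16 hr at 37 C, 5% CO2.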

[37] = qHTS assay for small molecule agonists of the antioxidant response element (ARE) signaling pathway measured by Nrf2-dependant transcriptional activity - cell viability counter screen (AID 720653; active = well fitted curve in the direction sought with a large enough effect in the repeat runs; an effect the other way counts as inactive or inconclusive; also: % is scaled to controls: 0 for no effect and ±100 for the full control effect); settings: ARE-bla HepG2 viability, CellTiter-Glo ATP luminescence, 16 h; max response: stronger effect = lower value
Method in brief: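 ARE-bla HepG2 cells treated with compounds for 16 h at 37C; this counter screen measures viability as intracellular ATP by CellTiter-Glo luminescence after 30 min at room temperature.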

[38] = qHTS assay for cell viability of HEK293 cells (AID 743288); settings: ATP luminescence (CellTiter-Glo), 18 h; max response: stronger effect = lower value; also: % is scaled to controls: 0 for no effect and ±100 for the full control effect; nearly all actives have a fitted effect of over 50% in size
Method in brief: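 Environmental chemicals tested in qHTS format against parental HEK293 cells; 18 h treatment, 37 C; read-out ATP luminescence (CellTiter-Glo), 30 min RT development.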

[39] = qHTS assay for cell viability of the p53RE-bla HCT-116 cell line (AID 743292)
Method in brief: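 Luminescent ATP quantitation (CellTiter-Glo) served as the viability read-out; reagent was added after 16 h compound exposure at 37 C and read after 30 min at room temperature. Cells: p53RE-bla HCT-116, 4,000 per well.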

[40] = molecular target: Nuclear receptor subfamily 1 group I member 2 (Rattus norvegicus) (UniProt Q9R1A7); assay: qHTS assay for small molecule activators of the rat pregnane X receptor (rPXR) signaling pathway (AID 651751; call rule not given here; also: 0% is about no effect); settings: rPXR reporter cells, luciferase (One-Glo), 24 h
Nuclear receptor subfamily 1 group I member 2 (Rattus norvegicus), sequence (Q9R1A7 whole entry, looked up): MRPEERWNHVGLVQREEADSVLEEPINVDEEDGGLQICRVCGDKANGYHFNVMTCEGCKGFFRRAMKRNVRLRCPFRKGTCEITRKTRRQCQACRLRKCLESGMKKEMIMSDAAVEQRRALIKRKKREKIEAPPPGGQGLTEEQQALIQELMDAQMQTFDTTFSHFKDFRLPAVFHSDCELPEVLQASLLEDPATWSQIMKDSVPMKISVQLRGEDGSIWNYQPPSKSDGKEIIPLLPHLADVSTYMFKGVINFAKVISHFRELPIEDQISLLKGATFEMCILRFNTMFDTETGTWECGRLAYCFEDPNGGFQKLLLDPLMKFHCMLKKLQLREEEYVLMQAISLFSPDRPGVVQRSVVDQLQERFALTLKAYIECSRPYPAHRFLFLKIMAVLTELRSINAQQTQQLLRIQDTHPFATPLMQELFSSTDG

[41] = qHTS assay for small molecule activators of the human pregnane X receptor (PXR) signaling pathway (AID 720659; call rule not given here; also: 0% is about no effect)

O=Cc1ccc(Cl)c(Cl)c1
20.6%: max response [20]
2.17%: max response [25]
inactive: Potency [1] | Potency [2] | Potency [3] | Potency [4] | Potency [5] | Potency [6] | Potency [7] | Potency [8] | Potency [9] | Potency [10] | Potency [11] | Potency [12] | Potency [13] | Potency [14] | Potency [15] | Potency [16] | Potency [17] | activation [18] -2.24% | Potency [19] | outcome [21] | outcome [22] | Potency [23] | outcome [24] | outcome [26] | outcome [27] | activity change % (negative = inhibition) [28] 11% | Potency [29] | activation [30] -1.08% | activation [31] -0.954% | outcome [32] | max response [33] 1.8% | Potency [34] | Potency [35] | Potency [36] | max response [37] 7.11% | max response [38] -7.75% | Potency [39] | max response [40] -0.904% | outcome [41]
